Reference: PubChem BioAssay (NCATS)
Records with an inconclusive call do not appear. Where a call stands in place of a potency, no number is given. Active and inactive are the calls of the source. Calls come from the whole dose curve; as a rule, active = well fitted inhibition curve with a large enough effect; inconclusive = small, poorly fitted or top-dose-only effect; inactive = no such curve, though single readings can be large or run the other way.

Test: qHTS assay for measurement of the activity of small molecule inhibitors on Zika virus induced Caspase-3 activity in human iPSC derived neural progenitor cells (hNPCs) (AID 1224857); note: nearly all actives have a fitted effect of over 65% in size
Settings: hNPCs ZIKV-induced caspase-3/7, Caspase-Glo luminescence, 6 h; series mostly up to 45.7 µM
Summary of the method: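 Pretreat hNPCs with compound 1 h; infect ZIKV 2 FFU/cell; 6 h 37 C, 5% CO2; Caspase-Glo 3/7, 30 min RT; luminescence; normalize to no-virus and virus-only wells.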

Row | Structure (SMILES) | Potency
1 | Nc1ccc(S(=O)(=O)Nc2cnc3ccccc3n2)cc1 | inactive
2 | Cc1c[nH]c2ccccc12 | inactive
3 | CC1=C(C(=O)O)N2C(=O)[C@@H](NC(=O)[C@H](N)c3ccccc3)[C@H]2SC1 | inactive
4 | CN(C)C(=O)Nc1ccc(Cl)c(Cl)c1 | inactive
5 | CC(=O)Nc1ccc(OCC(O)CNC(C)C)cc1 (configuration not stated) | inactive
6 | CO[C@H]1C=CO[C@@]2(C)Oc3c(C)c(O)c4c(O)c(c(/C=N/N5CCN(C)CC5)c(O)c4c3C2=O)NC(=O)/C(C)=C\C=C[C@H](C)[C@H](O)[C@@H](C)[C@@H](O)[C@@H](C)[C@H](OC(C)=O)[C@@H]1C | inactive
7 | O=C(Nc1cccc(C2=NCCN2)c1)Nc1cccc(C2=NCCN2)c1 | inactive
8 | O=C1c2cccc3c2[C@H](CCC3)CN1[C@@H]1CN2CCC1CC2 | inactive
9 | C#C[C@]1(O)CC[C@H]2[C@@H]3CCc4cc(OC)ccc4[C@H]3CC[C@@]21C | inactive
10 | O=C1OC2(c3ccccc31)c1cc(Br)c(O)c(Br)c1Oc1c2cc(Br)c(O)c1Br | inactive
11 | O=C(N/N=C/c1ccc([N+](=O)[O-])o1)c1ccc(O)cc1 | inactive
12 | CC(=O)O[C@]1(C(C)=O)CC[C@H]2[C@@H]3C=C(C)C4=CC(=O)CC[C@]4(C)[C@H]3CC[C@@]21C | inactive
13 | NCc1ccccc1Sc1ccccc1CO | inactive
14 | COc1ccc(C(=O)c2ccccc2O)c(O)c1 | inactive
15 | O=C(O)c1ccc(S(=O)(=O)N(Cl)Cl)cc1 | inactive
16 | COc1ccc(-c2cc(C(F)F)nn2-c2ccc(S(N)(=O)=O)cc2)cc1F | inactive
17 | CCC1Nc2cc(Cl)c(S(N)(=O)=O)cc2S(=O)(=O)N1 (configuration not stated) | inactive
18 | CC(=O)N[C@@H](CCC(=O)O)C(=O)O | inactive

Row | Structure (SMILES) | Potency
19 | CC(=O)Oc1ccc(C)cc1 | inactive
20 | NS(=O)(=O)c1ccc(Cl)c(S(N)(=O)=O)c1 | inactive
21 | CN1CCC[C@@H]1CCO[C@](C)(c1ccccc1)c1ccc(Cl)cc1 | inactive
22 | COc1cc(NS(=O)(=O)c2ccc(N)cc2)ncn1 | inactive
23 | Cc1ncc(CO)c(C=O)c1O | inactive
24 | CCOC(=O)C(C#N)=C(c1ccccc1)c1ccccc1 | inactive
25 | CCCCc1cc2ccccc2c(OCCN(C)C)n1 | inactive
26 | CC(C)Cc1ccc(CC(=O)O)cc1 | inactive
27 | CC(O)Cn1cnc2c1c(=O)n(C)c(=O)n2C (configuration not stated) | inactive
28 | O=C1[C@H](CC[C@H](O)c2ccc(F)cc2)[C@@H](c2ccc(O)cc2)N1c1ccc(F)cc1 | inactive
29 | CCN(CC)CCOC(=O)C1(c2ccccc2)CCCC1 | inactive
30 | O=C(Nc1ncc([N+](=O)[O-])s1)c1cccs1 | inactive
31 | CC(C)n1c(/C=C/[C@@H](O)C[C@@H](O)CC(=O)O)c(-c2ccc(F)cc2)c2ccccc21 | inactive
32 | CCN(CC)CCOC(=O)C(Cc1cccc2ccccc12)CC1CCCO1 (configuration not stated) | inactive
33 | CC1CCc2c(N3CCC(O)CC3)c(F)cc3c(=O)c(C(=O)O)cn1c23 (configuration not stated) | inactive
34 | Cc1cn([C@H]2C[C@H](F)[C@@H](CO)O2)c(=O)[nH]c1=O | inactive
35 | CC(C)(C)NCC(O)COc1cccc2c1C[C@H](O)[C@H](O)C2 (some centres not stated) | inactive
36 | COc1cc([C@H]2Oc3cc([C@H]4Oc5cc(O)cc(O)c5C(=O)[C@@H]4O)ccc3O[C@@H]2CO)ccc1O | inactive

Test: qHTS assay for measurement of the activity of small molecule inhibitors on Zika virus induced Caspase-3 activity in human astrocytoma cells (AID 1224859)
Settings: SNB-19 ZIKV-induced caspase-3/7, luminescence, 6 h; series mostly up to 45.7 µM
Summary of the method: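 Human SNB-19 astrocytoma cells in RPMI 1640 with 10% FBS receive compound one hour ahead of Zika virus at 2 FFU/cell. After 6 h infection, caspase-3/7 activity is detected by Caspase-Glo luminescence.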

Row | Structure (SMILES) | outcome
37 | Nc1ccc(S(=O)(=O)Nc2cnc3ccccc3n2)cc1 | inactive
38 | Cc1c[nH]c2ccccc12 | inactive
39 | CC1=C(C(=O)O)N2C(=O)[C@@H](NC(=O)[C@H](N)c3ccccc3)[C@H]2SC1 | inactive
40 | CN(C)C(=O)Nc1ccc(Cl)c(Cl)c1 | inactive
41 | CC(=O)Nc1ccc(OCC(O)CNC(C)C)cc1 (configuration not stated) | inactive
42 | CO[C@H]1C=CO[C@@]2(C)Oc3c(C)c(O)c4c(O)c(c(/C=N/N5CCN(C)CC5)c(O)c4c3C2=O)NC(=O)/C(C)=C\C=C[C@H](C)[C@H](O)[C@@H](C)[C@@H](O)[C@@H](C)[C@H](OC(C)=O)[C@@H]1C | inactive
43 | O=C(Nc1cccc(C2=NCCN2)c1)Nc1cccc(C2=NCCN2)c1 | inactive
44 | O=C1c2cccc3c2[C@H](CCC3)CN1[C@@H]1CN2CCC1CC2 | inactive
45 | C#C[C@]1(O)CC[C@H]2[C@@H]3CCc4cc(OC)ccc4[C@H]3CC[C@@]21C | inactive
46 | O=C1OC2(c3ccccc31)c1cc(Br)c(O)c(Br)c1Oc1c2cc(Br)c(O)c1Br | inactive
47 | O=C(N/N=C/c1ccc([N+](=O)[O-])o1)c1ccc(O)cc1 | inactive
48 | CC(=O)O[C@]1(C(C)=O)CC[C@H]2[C@@H]3C=C(C)C4=CC(=O)CC[C@]4(C)[C@H]3CC[C@@]21C | inactive
49 | NCc1ccccc1Sc1ccccc1CO | inactive
50 | COc1ccc(C(=O)c2ccccc2O)c(O)c1 | inactive
51 | O=C(O)c1ccc(S(=O)(=O)N(Cl)Cl)cc1 | inactive
52 | COc1ccc(-c2cc(C(F)F)nn2-c2ccc(S(N)(=O)=O)cc2)cc1F | inactive
53 | CCC1Nc2cc(Cl)c(S(N)(=O)=O)cc2S(=O)(=O)N1 (configuration not stated) | inactive
54 | CC(=O)N[C@@H](CCC(=O)O)C(=O)O | inactive

Row | Structure (SMILES) | outcome
55 | CC(=O)Oc1ccc(C)cc1 | inactive
56 | NS(=O)(=O)c1ccc(Cl)c(S(N)(=O)=O)c1 | inactive
57 | CN1CCC[C@@H]1CCO[C@](C)(c1ccccc1)c1ccc(Cl)cc1 | inactive
58 | COc1cc(NS(=O)(=O)c2ccc(N)cc2)ncn1 | inactive
59 | Cc1ncc(CO)c(C=O)c1O | inactive
60 | CCOC(=O)C(C#N)=C(c1ccccc1)c1ccccc1 | inactive
61 | CCCCc1cc2ccccc2c(OCCN(C)C)n1 | inactive
62 | CC(C)Cc1ccc(CC(=O)O)cc1 | inactive
63 | CC(O)Cn1cnc2c1c(=O)n(C)c(=O)n2C (configuration not stated) | inactive
64 | O=C1[C@H](CC[C@H](O)c2ccc(F)cc2)[C@@H](c2ccc(O)cc2)N1c1ccc(F)cc1 | inactive
65 | CCN(CC)CCOC(=O)C1(c2ccccc2)CCCC1 | inactive
66 | O=C(Nc1ncc([N+](=O)[O-])s1)c1cccs1 | inactive
67 | CC(C)n1c(/C=C/[C@@H](O)C[C@@H](O)CC(=O)O)c(-c2ccc(F)cc2)c2ccccc21 | inactive
68 | CCN(CC)CCOC(=O)C(Cc1cccc2ccccc12)CC1CCCO1 (configuration not stated) | inactive
69 | CC1CCc2c(N3CCC(O)CC3)c(F)cc3c(=O)c(C(=O)O)cn1c23 (configuration not stated) | inactive
70 | Cc1cn([C@H]2C[C@H](F)[C@@H](CO)O2)c(=O)[nH]c1=O | inactive
71 | CC(C)(C)NCC(O)COc1cccc2c1C[C@H](O)[C@H](O)C2 (some centres not stated) | inactive
72 | COc1cc([C@H]2Oc3cc([C@H]4Oc5cc(O)cc(O)c5C(=O)[C@@H]4O)ccc3O[C@@H]2CO)ccc1O | inactive
